Measurements: PubChem BioAssay (Tox21)
Records with an inconclusive call do not appear. Entries that show only a call come without a potency. Activity calls are given as the source filed them. Unless noted, the call rests on the fitted dose curve; in most records, active means well fitted curve in the direction sought with a large enough effect in the repeat runs; inconclusive means weak or mixed curves; inactive means no such curve, though single readings can be large; an effect the other way counts as inactive or inconclusive.

Key:
[1] = A CellTox Green Cytotoxicity Assay to monitor cytotoxicity in HepG2 cells - 0 hour (AID 1224882); further: nearly all actives have a fitted effect of over 35% in size
How it was run: (§1)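 Nonlytic assay: viable cells exclude the dye, so fluorescence scales with cell death. HepG2 at 600 cells/well, compounds added after 5 h, signal read across 40 h.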

[2] = A CellTox Green Cytotoxicity Assay to monitor cytotoxicity in HepG2 cells - 32 hour (AID 1224883); further: nearly all actives have a fitted effect of over 50% in size; further: potency means the concentration at half of the fitted maximal effect
How it was run: as §1

[3] = A CellTox Green Cytotoxicity Assay to monitor cytotoxicity in HEK293 cells - 8 hour (AID 1224884); further: nearly all actives have a fitted effect of over 35% in size
How it was run: (§2)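 Seeding of HEK293 cells together with cytotoxicity dye preceded a 5 h incubation at 37 C/5% CO2. Test compounds in DMSO were then added and fluorescence monitored across 40 h.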

[4] = qHTS RealTime-Glo MT Cell Viability Assay in HepG2 cells - 16 hour (AID 1224885); further: nearly all actives have a fitted effect of over 50% in size
How it was run: (§3)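 Luminescence read-out: viable HepG2 cells reduce a prosubstrate to a NanoLuc substrate, giving a signal proportional to live cell number. Reads taken at 0, 8, 16, 24, 32 and 40 h of compound exposure at 37 C.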

[5] = qHTS RealTime-Glo MT Cell Viability Assay in HEK293 cells - 24 hour (AID 1224886); further: nearly all actives have a fitted effect of over 50% in size; further: potency means the concentration at half of the fitted maximal effect
How it was run: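 Nonlytic real-time viability readout: viable cells convert prosubstrate to NanoLuc substrate, giving luminescence proportional to live cell number. HEK293, 600 cells/well, compound added after 5 h, continuous culture at 37 C.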

[6] = qHTS RealTime-Glo MT Cell Viability Assay in HEK293 cells - 8 hour (AID 1224887); further: top concentration of the series differs between compounds; nearly all actives have a fitted effect of over 50% in size
How it was run: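 Tox21 screen in HEK293 using RealTime-Glo MT chemistry, with cells and reagent co-dispensed. Luminescence proportional to viable cell number was captured at intervals during 40 h compound exposure at 37 C.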

[7] = qHTS RealTime-Glo MT Cell Viability Assay in HepG2 cells - 0 hour (AID 1224889); further: nearly all actives have a fitted effect of over 50% in size
How it was run: as §3

[8] = A CellTox Green Cytotoxicity Assay to monitor cytotoxicity in HepG2 cells - 8 hour (AID 1224890); further: nearly all actives have a fitted effect of over 45% in size
How it was run: as §1

[9] = qHTS assay to identify small molecule antagonists of the estrogen receptor alpha (ER-alpha) signaling pathway using the BG1 cell line in the presence of 0.1 nM 17-beta-estradiol - cell viability counter screen (AID 1259241); further: nearly all actives have a fitted effect of over 40% in size
How it was run: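 VM7Luc4E2 cells (endogenous ER-alpha, 4×ERE-luciferase), hormone-starved 5 days in charcoal-stripped FBS, were treated with compounds plus 0.1 nM 17beta-estradiol for 22 hr at 37C; viability read in same wells as CellTiter-Fluor live-cell protease fluorescence.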

[10] = qHTS assay to identify small molecule antagonists of the androgen receptor (AR) signaling pathway using the MDA cell line in the presence of 0.5 nM R1881 - cell viability counter screen (AID 1259242); further: nearly all actives have a fitted effect of over 45% in size; further: potency means the concentration at half of the fitted maximal effect
How it was run: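 R1881 at 0.5 nM final stimulated MDA-kb2 cells during 16 hr compound treatment at 37C. Cytotoxicity read: CellTiter-Fluor fluorescence after 30 min.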

[11] = qHTS assay to identify small molecule HDAC inhibitors - cell viability counter screen (AID 1259365)
How it was run: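 Wild-type HCT-116 cells were seeded at 1,500 per well, incubated overnight at 37 C, then exposed to compounds in DMSO for 2hr. Viability was read by CellTiter-Glo luminescence after 30min at room temperature.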

[12] = qHTS assay to identify small molecule antagonists of the sonic hedgehog signaling (Shh) pathway - cell viability counter screen (AID 1259367); further: nearly all actives have a fitted effect of over 55% in size; further: potency means the concentration at half of the fitted maximal effect
How it was run: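 NIH/3T3-derived Gli1-Luc reporter cells, 2,000/well, plated 4 hr before compound addition, then stimulated with conditioned medium for 24 hr at 37C. Viability measured in the same wells by CellTiter-Fluor fluorescence, reagent added at 23 hr for 1 hr.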

[13] = qHTS assay to identify small molecule agonists of the sonic hedgehog signaling (Shh) pathway (AID 1259368; calls by dose curve; further: series mostly up to about 92 µM; nearly all actives have a fitted effect of over 15% in size)
How it was run: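 Mouse fibroblast (NIH/3T3) reporter cells with stably integrated Gli1-Luc were treated 24 hr with compound; firefly luciferase luminescence served as the read-out.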

[14] = target: Estrogen receptor (Homo sapiens) (UniProt P03372); assay: qHTS assay to identify small molecule antagonists of the estrogen receptor alpha (ER-alpha) signaling pathway using the BG1 cell line in the presence of 0.1 nM 17-beta-estradiol (AID 1259244); further: nearly all actives have a fitted effect of over 50% in size; further: potency means the concentration at half of the fitted maximal effect
How it was run: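 VM7Luc4E2; 4xERE-luciferase; 0.1 nM E2 final; 22 h co-incubation, 37C; ONE-Glo luminescence after 30 min at room temperature.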

[15] = qHTS assay to identify small molecule HDAC inhibitors (AID 1259364); further: potency means the concentration at half of the fitted maximal effect;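 further: wild-type HCT-116 cells with endogenous class I/II HDAC activity; nearly all actives have a fitted effect of over 45% in size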
How it was run: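 Relative class I and II HDAC activity is taken from the luminogenic signal in HCT-116 cells, with compound exposure 2 hr and reagent development 30 min at room temperature.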

[16] = qHTS assay to identify small molecule agonists of the sonic hedgehog signaling (Shh) pathway - cell viability counter screen (AID 1259366); further: nearly all actives have a fitted effect of over 50% in size; further: potency means the concentration at half of the fitted maximal effect
How it was run: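 NIH/3T3-derived 3T3 Gli1-Luc cells (stable Gli1-responsive firefly luciferase reporter) were seeded, rested 4 hr at 37 C/5% CO2, then exposed to compounds in DMSO for 24 hr; viability was read by CellTiter-Fluor fluorescence in the same wells.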

[17] = A CellTox Green Cytotoxicity Assay to monitor cytotoxicity in HEK293 cells - 16 hour (AID 1224888); further: nearly all actives have a fitted effect of over 35% in size
How it was run: as §2

[18] = target: Androgen receptor (Homo sapiens) (UniProt P10275); assay: qHTS assay to identify small molecule antagonists of the androgen receptor (AR) signaling pathway using the MDA cell line in the presence of 0.5 nM R1881 (AID 1259243)
How it was run: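 We exposed MDA-kb2 cells to compounds under 0.5 nM R1881 stimulation for 16 hr at 37C and quantified MMTV-driven luciferase by luminescence.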

[19] = qHTS assay to identify small molecule phospholipidosis (PLD) inducers (AID 1259344; active means well fitted curve in the direction sought with a large enough effect; an effect the other way counts as inactive or inconclusive; further: potency means the concentration at half of the fitted maximal effect)
How it was run: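 HepG2 cells, 900/well, treated with compound plus LipidTOX Red for 24 h at 37 C; amiodarone positive and DMSO negative controls. Fixed with paraformaldehyde/Hoechst, then high-content imaging scored LipidTOX pit count and integrated intensity per well and per cell.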

Chain of Estrogen receptor (Homo sapiens) (P03372 whole entry, looked up): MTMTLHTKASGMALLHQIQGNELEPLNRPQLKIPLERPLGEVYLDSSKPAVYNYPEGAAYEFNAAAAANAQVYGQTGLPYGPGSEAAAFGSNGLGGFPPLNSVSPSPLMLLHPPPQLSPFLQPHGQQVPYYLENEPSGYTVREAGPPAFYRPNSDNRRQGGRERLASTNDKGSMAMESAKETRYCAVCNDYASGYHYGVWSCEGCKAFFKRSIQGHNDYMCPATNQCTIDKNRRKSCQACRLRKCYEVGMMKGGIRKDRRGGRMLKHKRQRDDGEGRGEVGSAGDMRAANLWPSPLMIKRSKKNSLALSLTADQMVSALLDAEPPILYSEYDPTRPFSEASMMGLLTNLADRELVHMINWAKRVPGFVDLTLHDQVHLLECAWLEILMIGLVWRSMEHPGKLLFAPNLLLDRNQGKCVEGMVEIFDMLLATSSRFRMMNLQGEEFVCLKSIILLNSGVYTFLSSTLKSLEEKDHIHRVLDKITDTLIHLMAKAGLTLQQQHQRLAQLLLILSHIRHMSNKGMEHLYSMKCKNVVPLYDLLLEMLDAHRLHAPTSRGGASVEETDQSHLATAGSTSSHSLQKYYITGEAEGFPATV
Chain of Androgen receptor (Homo sapiens) (P10275 whole entry, looked up): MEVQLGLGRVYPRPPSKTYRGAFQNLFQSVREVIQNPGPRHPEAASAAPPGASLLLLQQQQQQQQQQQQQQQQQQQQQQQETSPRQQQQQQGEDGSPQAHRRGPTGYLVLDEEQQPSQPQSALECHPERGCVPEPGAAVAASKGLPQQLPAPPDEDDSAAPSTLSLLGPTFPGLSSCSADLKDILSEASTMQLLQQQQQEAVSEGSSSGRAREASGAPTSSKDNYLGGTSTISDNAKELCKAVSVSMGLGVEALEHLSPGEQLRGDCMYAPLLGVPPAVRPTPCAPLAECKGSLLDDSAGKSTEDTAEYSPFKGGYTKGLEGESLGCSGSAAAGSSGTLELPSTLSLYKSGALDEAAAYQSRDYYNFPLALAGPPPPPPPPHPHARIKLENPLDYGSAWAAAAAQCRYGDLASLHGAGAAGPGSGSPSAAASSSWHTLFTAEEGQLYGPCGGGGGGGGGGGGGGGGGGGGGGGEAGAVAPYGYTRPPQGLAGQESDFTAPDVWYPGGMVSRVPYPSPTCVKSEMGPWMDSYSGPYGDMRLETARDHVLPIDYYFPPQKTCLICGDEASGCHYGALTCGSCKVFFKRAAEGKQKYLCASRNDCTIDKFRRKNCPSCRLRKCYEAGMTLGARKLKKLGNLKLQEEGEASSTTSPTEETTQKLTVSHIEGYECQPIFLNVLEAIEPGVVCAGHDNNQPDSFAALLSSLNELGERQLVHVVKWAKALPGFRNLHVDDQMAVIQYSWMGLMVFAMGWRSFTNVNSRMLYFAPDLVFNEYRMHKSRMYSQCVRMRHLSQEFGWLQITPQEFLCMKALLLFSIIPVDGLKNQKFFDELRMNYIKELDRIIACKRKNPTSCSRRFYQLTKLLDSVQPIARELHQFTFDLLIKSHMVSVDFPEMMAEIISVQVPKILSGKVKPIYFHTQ

Row | SMILES | Potency [1] | Potency [2] | Potency [3] | Potency [4] | Potency [5] | Potency [6] | Potency [7] | Potency [8] | Potency [9] | Potency [10] | Potency [11] | Potency [12] | Potency [13] | Potency [14] | Potency [15] | Potency [16] | Potency [17] | Potency [18] | Potency [19]
1 | CCN(C(=O)c1cc(C)cc(OC[C@H](C)Nc2ccncc2)c1)C(C)C | inactive | inactive | inactive | inactive | inactive | inactive | inactive | inactive | inactive | inactive | inactive | inactive | inactive |  |  |  |  |  | 
2 | CN(C)c1ccc(SC#N)cc1 | inactive | inactive | inactive |  |  | inactive | inactive | inactive | inactive | inactive | inactive |  |  | inactive | inactive | inactive |  |  | 
3 | CCOC(=O)c1nc(C(Cl)(Cl)Cl)n(-c2ccc(Cl)cc2Cl)n1 | inactive | inactive | inactive |  | inactive |  | inactive | inactive | inactive | inactive | inactive | 61.1 µM (active) |  | inactive | inactive | inactive | inactive | 61.1 µM (active) | 
4 | CN1CCC(Nc2ncc3ncnc(Nc4ccc(F)c(Cl)c4)c3n2)CC1 | inactive | 26.8 µM (active) | inactive |  | 9.52 µM (active) |  | inactive | inactive | inactive | inactive | inactive |  | inactive |  |  | 29.8 µM (active) | inactive |  | 11.2 µM (active)
5 | COc1c(C)c2c(c(O)c1C/C=C(\C)CCC(=O)O)C(=O)OC2 | inactive | inactive | inactive |  |  | inactive | inactive | inactive | inactive | inactive | inactive | inactive | inactive | inactive | inactive | inactive |  |  | inactive
6 | O=C(Nc1cccc([N+](=O)[O-])c1)c1cc2ccccc2cc1O | inactive | inactive | inactive | inactive |  | inactive | inactive | inactive | inactive | 6.86 µM (active) | inactive |  | inactive | 5.45 µM (active) | 1.54 µM (active) | inactive | inactive | 5.45 µM (active) | 
7 | COc1cc(/C=C/C(=O)O[C@H]2CC[C@]34C[C@]35CC[C@]3(C)[C@@H]([C@H](C)CCC=C(C)C)CC[C@@]3(C)[C@@H]5CC[C@H]4C2(C)C)ccc1O | inactive | inactive | inactive | inactive | inactive | inactive | inactive | inactive | inactive | inactive | inactive | inactive | inactive |  | inactive | inactive |  |  | inactive
